Data from PubChem BioAssay (NCATS).
Records with an inconclusive call do not appear. A number with no mark means an inactive call. Calls of active or inactive are those of the source. The call rests on the fitted dose curve; in most records, active means well fitted curve in the direction sought with a large enough effect; inconclusive means small, poorly fitted or top-dose-only effect, or effect the other way, or another doubt; inactive means no such curve, though single readings can be large or run the other way.

Experiment: DH5-alpha competent E. coli microbial cell viability qHTS against the NCATS CANVASS Library (AID 1347377); on viability signal change, negative = cytotoxic: 0% is about no effect
Conditions: BacTiter-Glo ATP luminescence, overnight; series mostly up to 46.1 µM; viability signal change, negative = cytotoxic: at the top concentration
Text: Natural products and their derivatives continue to be wellsprings of nascent therapeutic potential. However, many laboratories have limited resources for biological evaluation, leaving their previously isolated or synthesized compounds largely or completely untested. To address this issue, the Canvass library of natural products was assembled (https://tripod.nih.gov/canvass), in collaboration with academic and industry researchers, for quantitative high-throughput screening (qHTS) across a diverse set of cell-based and biochemical assays. The pure (>85% purity by liquid chromatography/mass spectrometry [LC/MS]) Canvass library of 346 natural products were submitted by 45 academic laboratories and companies around the world. We collected pure natural products to circumvent deconvolution and structure elucidation due to time and resource limitations. The library was formatted into 1536-well plates and evaluated in 50 qHTS (in an 11-pnt concentration series) bioassays with broad scope of disease-relevant mechanisms. The resulting data set from 50 different assays was then systematically analyzed to identify overall trends and specific natural products with interesting biological activities. Reported herein are the results of each individual qHTS and their corresponding assay protocol. The BacTiter-Glo microbial cell viability assay is a homogeneous method for determining the number of viable bacterial cells in culture based on quantitation of the ATP present. ATP is an indicator of metabolically active cells. The homogeneous assay procedure involves adding a single reagent (BacTiter-GloTM Reagent) directly to bacterial cells in medium and measuring luminescence. National Center for Advancing Translational Sciences (NCATS), Rockville, MD National Institute of Health (NIH), Bethesda, Maryland
DH5-alpha competent E.coli cytotoxicity protocol: 1. In a 1536 well, tissue culture treated white solid bottom plates (Greiner Bio-One North America), 5 uL of DH5-alpha competent E. coli suspension (0.9 OD culture diluted 0.2 OD) was dispensed into columns 1, 2, and 5-48 using the Multidrop Combi dispenser (Thermo Fisher Scientific). 2. Controls and compounds were pin transferred (~23 nL volume) to the assay plates via Wako Pin-tool (Wako Automation, Richmond VA) equipped with a 1536 pin head. The compounds were transferred to columns 5-48 resulting in a final concentration ranging from 0.17nM to 92uM. Daunomycin was used as a control in various concentrations (1mM working concentration; 1:2 dilution; 16 points; n=2; column 2, rows) for a final concentration range of 0.2 nM to 9.2 uM. 3. The assay plates were incubated overnight at 37C, 5% CO2, 95% humidity. 4. 2.5 uL of BacTiterGlo solution (Promega) was then added to the assay plates (column 1-48, rows 1-32). The assay plates were incubated at room temperature for 20 min. 5. Luminescence signal was acquired via the ViewLux plate reader using a clear emission filter, 2 second exposure and 2x binning settings.

SMILES	viability signal change, negative = cytotoxic	outcome
COc1ccc2c(c1)[nH]c1c(C)nccc12	26.5% [at 91.4 µM]	
COc1ccc(C23Oc4cc(OC)cc(OC)c4[C@](O)([C@H](c4ccccc4)C2C(=O)NCCCCNC(=O)c2ccccc2)[C@@H]3O)cc1 (stereo partly specified)		inactive
CCC(=O)CCCCC[C@@H]1NC(=O)[C@H]2CCCCN2C(=O)[C@H]([C@@H](C)CC)NC(=O)[C@H](Cc2cn(OC)c3ccccc23)NC1=O	18.8%	
COc1ccc2c3c([nH]c2c1)C(C)=NCC3	8.02%	
CC[N@@+]1([O-])C[C@]2(C)CC[C@@H](O)[C@@]34C5C[C@H]6CC[C@@]5(C(C[C@H]23)C41)[C@H](O)[C@@]6(O)CO (stereo partly specified)	10.5%	
CO[C@H](c1ccccc1)[C@H]1NC(=O)C(C)NC(=O)C(C[C@@H](C)CO)N(C)C(=O)[C@@H](C(O)c2cn(C(C)(C)C3CO3)c3ccccc23)NC(=O)C(C(C)C=C(C)C)NC(=O)C(CC(C)C)N(C)C(=O)C(C(C)C)NC1=O (stereo partly specified)	18.6% [at 27.5 µM]	
CCN1C[C@]2(C)CC[C@H](O)[C@]34C1C(C[C@H]23)[C@@]12CC[C@H](CC14)[C@](O)(COC(=O)c1ccc(OC)c(OC)c1)[C@H]2O (stereo partly specified)	1.02%	
CC=C1CN(C=O)[C@H]2C[C@@H]1[C@@H](C(=O)OC)[C@@]13CCOC21Nc1ccccc13 (stereo partly specified)	10.3%	
CNCCc1ccc(O)cc1	1.85%	
CC[C@@H]1CN2CC[C@@]3(O)C(=Nc4cccc(OC)c43)[C@@H]2C[C@@H]1/C(=C\OC)C(=O)OC	2.27%	
CN1C(=O)[C@]23CC4C(C)(C)[C@@]5(C[C@@]41CN2CC[C@@]3(C)O)C(=O)Nc1c5ccc2c1OC=CC(C)(C)O2 (stereo partly specified)	0.888%	
CC(=O)N[C@H]1CCN2CCC[C@H]12	6.52% [at 103 µM]	
CCC[C@H]1CC[C@H]2[C@H](C)CCC[C@H]2N1	12.8%	
CNCCc1ccccc1	20.2%	
CCCC[C@@H]1CC[C@H]2CCCC(CCC)N12 (stereo partly specified)		inactive
C/C=C1/CN2CC[C@]34C(=Nc5ccccc53)[C@@H]2C[C@@H]1[C@H]4C(=O)OC	15% [at 91.4 µM]	
CCN1C[C@]2(C)CC[C@@H](O)[C@]34C1[C@H](C[C@H]23)C12CCC(CC14)[C@](O)(CO)[C@H]2O (stereo partly specified)	9.61%	
CO[C@@H](/C=C/CC/C=C/C(=O)O)[C@@H](O)[C@H](C)[C@@H](O)/C(C)=C/[C@H](C)C(=O)CCCC1CC(=O)NC(=O)C1		inactive
C=C1[C@@H](C)[C@H]2[C@H](Cc3ccccc3)NC(=O)[C@]23OC(=O)/C=C/[C@H](O)CCC[C@@H](C)C/C=C/[C@H]3[C@@H]1O		inactive
C[C@@H]1CC[C@@H](c2ccoc2)N2C[C@@]3(CC[C@@H]12)CS[C@@]1(CC[C@H]2[C@H](C)CC[C@@H](c4ccoc4)N2[C@@H]1O)C3	10.1%	
COC(=O)C1=C2Nc3ccccc3[C@@]23CCN2CC(C(C)=O)C1C[C@H]23 (stereo partly specified)	5.3%	
NCCc1ccccc1	0.932%	
CNCCc1c[nH]c2ccccc12		inactive
CC1=CC(=O)C2=C(C)C[C@H](O)[C@@H]3[C@H](OC(=O)[C@@H]3C)[C@@H]12	9.12%	
CN(C)Cc1c[nH]c2ccccc12		inactive
CCCCC[C@@H]1OC(=O)[C@@H](C)N(C)C(=O)[C@H](CCCCC)OC(=O)C(C)N(C)C(=O)[C@H](CCCCC)OC(=O)[C@@H](C)N(C)C(=O)[C@H](CCCCC)OC(=O)C(C)N(C)C1=O (stereo partly specified)	7.74%	
